Compound activity: PubChem, National Center for Advancing Translational Sciences (NCATS)
RORg inh: qHTS for inhibitors of ROR gamma transcriptional activity; Nuclear receptor ROR-gamma (Mus musculus), P51450; Drosophila S2 Gal4-RORgamma UAS-luciferase reporter, 20 h; Potency, µM (series often up to 53.6 µM), hits mostly inhibitors; actives 5.4% (n = 310,000); note: nearly all actives have a fitted effect of over 60% in size
Target sequence (P51450 whole entry, looked up, the tested form may be a part): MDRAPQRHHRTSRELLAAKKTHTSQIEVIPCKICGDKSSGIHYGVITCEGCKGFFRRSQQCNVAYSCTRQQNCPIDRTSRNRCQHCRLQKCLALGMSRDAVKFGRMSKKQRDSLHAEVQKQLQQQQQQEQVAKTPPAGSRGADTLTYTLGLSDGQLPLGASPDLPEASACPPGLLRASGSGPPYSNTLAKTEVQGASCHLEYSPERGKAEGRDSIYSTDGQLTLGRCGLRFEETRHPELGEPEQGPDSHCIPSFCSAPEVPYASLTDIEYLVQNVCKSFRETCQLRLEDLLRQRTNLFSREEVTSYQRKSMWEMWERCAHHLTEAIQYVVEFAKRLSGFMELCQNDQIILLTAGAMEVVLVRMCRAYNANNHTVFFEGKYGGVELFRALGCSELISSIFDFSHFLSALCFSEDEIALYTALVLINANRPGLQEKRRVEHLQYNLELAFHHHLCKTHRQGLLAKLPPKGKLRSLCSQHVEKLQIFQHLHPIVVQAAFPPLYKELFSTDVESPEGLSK
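Stably transfected Drosophila Schneider cells are the test system, with ROR gamma fused to Gal4 and luciferase under UAS control; luminescence is read after 20 hr of 700 uM copper sulfate induction at ambient temperature.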
TDP1 cell noCPT: qHTS for Inhibitors of human tyrosyl-DNA phosphodiesterase 1 (TDP1): qHTS in cells in absence of CPT. DT40 Tdp1-/- hTDP1 cells, no CPT, ATP luminescence, 48 h. Potency, µM (highest dose often 46.2 µM), most hits filed as inhibitors. AID 686978, 2013. actives 15% (n = 420,000); note: nearly all actives have a fitted effect of over 55% in size
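Seeded 400 DT40-hTDP1 cells/well (vehicle DMSO, no 20 nM CPT); pinned compounds; ≥48 hr at 37 °C; CellTiter-Glo luminescence as viability measure.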
Gal4-VP16 FLuc: VP16 counterscreen qHTS for inhibitors of ROR gamma transcriptional activity | Potency, µM (titrated, usually from 53.6 µM), usual class: inhibitors | actives 3.5% (n = 310,000) | Drosophila S2 Gal4-VP16 UAS-luciferase, luminescence, 20 h;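 note: Gal4-VP16 expression switched on by copper sulfate through the metallothionein promoter; nearly all actives have a fitted effect of over 50% in size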
DT40 TDP1 CPT: qHTS for Inhibitors of human tyrosyl-DNA phosphodiesterase 1 (TDP1): qHTS in cells in presence of CPT; chicken DT40 Tdp1-/-;hTDP1 cells + 20 nM CPT, ATP luminescence, 48 h; Potency, µM (highest dose often 46.2 µM), usual class: inhibitors; actives 12% (n = 420,000); note: nearly all actives have a fitted effect of over 55% in size
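Chicken DT40 Tdp1-/- cells complemented with human TDP1, 400 cells/well, exposed to compounds plus 20 nM camptothecin for at least 48 h at 37 C; viability read as ATP content by CellTiter-Glo luminescence.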
IL1B secr inh: qHTS for Inhibitors of Inflammasome Signaling: IL-1-beta AlphaLISA Primary Screen | actives 4.7% (n = 360,000) | activity change, % at 57.5 µM | THP-1 LPS/ATP IL-1B secretion, AlphaLISA, 16 h; active compounds read low; in the data active = activity change below about -50%; inconclusive = mostly about -30% to -49%
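THP-1 cells pretreated 1 hr with compounds (up to 57.5 uM final), then stimulated with LPS (250 ng/mL final) plus ATP (1.25 mM final); secreted IL-1B measured by AlphaLISA after 16 hr, decreased signal indicating inhibition.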
LDHA inh: qHTS assay for inhibitors of human lactate dehydrogenase. L-lactate dehydrogenase A chain (Homo sapiens), P00338. purified LDHA, NADH/diaphorase-resazurin fluorescence; active compounds read low. activity change, % (values are at about 110 or 230 µM). actives 0.15% (n = 480,000). AID 1347041, 2019; in the data active = activity change below about -30%; inconclusive = mostly about -25% to -30%
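LDH5 2 nM; NADH 0.06 mM, pyruvate 0.2 mM; 200 mM Tris pH 7.4, EDTA, Tween-20; 5 min RT. Detection: diaphorase 0.133 mg/mL + resazurin 37 µM, fluorescence ex540/em590 at 0 and 20 min; normalized to enzyme-free and DMSO wells.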
A number is an active result; . = inactive; ? = inconclusive; / = not tested or not shown; ! = a repeat was not active; [ ] = dose if it differs, or a comment. Most compounds without a hit are left out; they make up all but 18% or so of the library. Unless noted, calls come from the whole dose curve; as a rule, active = well fitted curve in the direction sought with a large enough effect; inconclusive = small, poorly fitted or top-dose-only effect, or another doubt; inactive = no such curve, though single readings can be large; an effect the other way counts as inactive or inconclusive.

SMILES | RORg inh | TDP1 cell noCPT | Gal4-VP16 FLuc | DT40 TDP1 CPT | IL1B secr inh | LDHA inh
CCCCN(CC)C(=O)CSc1nc2n[nH]c(C)c2c(=N)n1-c1cccc(Cl)c1 | / | 10.3µM | / | 11.6µM | / | .
CCc1nc2ccc(C(=O)NCCOc3ccc(OC)cc3)cn2c1N(C)C(=O)C1CCCCC1 | / | 21µM | / | ? | . | .
Fc1ccccc1CCNc1ncnc2nc[nH]c12 | / | / | / | / | / | .
NC(Cc1ccc(Cl)cc1)c1csc(NC(=O)Nc2ccccc2-c2ccccc2)n1 (configuration not stated) | / | 11.6µM | / | 13µM | ? | .
CC[N+](CC)(CC)CC(=O)Nc1c(C)cccc1C | . | . | . | 18µM! | . | .
CCCCC1CCC(C(=O)Oc2ccc(OCC)cc2)CC1 (configuration not stated) | / | / | / | / | / | .
CN1CCN(C(=O)CN2C(=O)c3ccccc3C2c2cn(C)c3ccccc23)CC1 (configuration not stated) | / | / | / | / | / | .
Cc1scc(C(=O)Nc2ccc3c(c2)CCC3)c1C | / | / | / | / | / | .
O=C(CSc1nnc(-c2ccccn2)n1Cc1ccco1)c1ccccc1 | . | ? | . | ? | . | .
CCc1cc(C(=O)N2CC=C(c3ccccc3)CC2)sc1C | / | / | / | / | / | .
CC1(C)CC2(CC(c3ccccc3F)c3cc(Cl)c(O)cc3O2)NC(=S)N1 (configuration not stated) | 11µM | 3.7µM | ? | 2.1µM | . | .
Cn1cc(/C=C2\SC(=S)N(N3CCOCC3)C2=O)c2ccccc21 | . | . | . | . | . | .
N#C/C(=C\c1c(N(Cc2ccccc2)Cc2ccccc2)nc2ccccn2c1=O)C(N)=O | ? | ? | 7.08µM | ? | ? | .
Cn1c(SCC(=O)N2CCOCC2)nc2sc3c(c2c1=O)CCCC3 | . | 23µM | . | 9.2µM | . | .
CCOc1ccc(CCN2C(=S)N([C@@H](Cc3ccc(O)cc3)CN3CCC[C@@H]3CN3C(=S)NC[C@@H]3Cc3ccccc3)C[C@@H]2Cc2ccc(O)cc2)cc1 | / | 4.11µM | / | 3.66µM | ? | .
Cc1ccc(CNC(=O)CSc2nc3c(sc4ccccc43)c(=O)n2CCCOC(C)C)cc1 | / | ? | / | . | / | .
N#Cc1ccc(NCCc2coc(-c3ccccc3)n2)nc1 | / | / | / | / | / | .
CCN(CC)c1ccc(NC(=O)CN(C)Cc2cccs2)cc1 | . | 16.4µM | . | ? | . | .
CN(CC(=O)Nc1cccc(F)c1)CC(=O)Nc1ccc(Cl)cc1[N+](=O)[O-] | . | . | . | ? | . | .
CCN(CC)S(=O)(=O)c1cnccc1N1CCN(c2cccc(Cl)c2)CC1 | ? | 16µM | . | ? | -69 | .
CN(CC1CCCO1)S(=O)(=O)c1ccc(C(=O)Nc2ccc3c(c2)OCO3)cc1 (configuration not stated) | . | ? | . | ? | . | .
CCC(NC(=S)NCc1ccccc1)C(=O)O (configuration not stated) | . | . | . | . | . | .
CCOc1cc(C=O)cc(Br)c1OCC(N)=O | . | 5.17µM | . | 5.8µM | . | .
COC(=O)CSc1nnc(-c2ccccc2O)n1-c1ccc(C)cc1 | ? | . | ? | . | . | .
CCOc1cc(/C=C/C(=O)c2ccc(OC)c(CN3CCOCC3)c2)cc(Br)c1O | ? | ? | . | ? | -96.1 | .
SMILES | RORg inh | TDP1 cell noCPT | Gal4-VP16 FLuc | DT40 TDP1 CPT | IL1B secr inh | LDHA inh
COc1ccccc1NS(=O)(=O)c1ccc(NN=C2CCCCC2)c([N+](=O)[O-])c1 | ? | 26µM | . | 18µM | . | .
CCOc1ccc(CCN2C(=O)C(=O)N([C@H](CCCN(C)Cc3ccccc3)CNCc3ccccc3)C[C@@H]2C(C)C)cc1 | . | / | . | / | / | /
CCN(CC)C(=O)c1[nH]cnc1C(=O)Nc1ccccc1 | / | . | / | . | . | .
Cc1cc(Br)ccc1NC(=O)CNC(=O)CCc1ncc(-c2ccccc2F)o1 | / | / | / | / | / | .
O=C1N[C@@H](Cc2ccccc2)COC(=O)[C@H](Cc2ccc(F)cc2)C/C=C\C[C@@H]1CC(=O)N(CCO)Cc1ccccc1 | / | ? | / | ? | ? | .
Cc1cccc(NC(NC(=O)c2cccc(Cl)c2)C(Cl)(Cl)Cl)c1 (configuration not stated) | / | / | / | / | / | .
COc1ccc(-c2cc(C(F)(F)F)nc(SCCC(=O)NC(C)C)n2)cc1 | / | / | / | / | / | .
N#Cc1ccc(NC(=O)Nc2cccc(C#N)c2)cc1 | . | 6.5µM | . | 6.5µM | . | .
CCCN(CCC)C(=O)c1cc(-c2ccc3c(c2)OCO3)nc2ccccc12 | . | 14.6µM | . | 14.6µM | . | .
COc1ccc(-c2nc3ccccc3c(=O)n2NC(=S)N(C)C)cc1 | . | 12µM | . | 12µM | . | .
Nc1nc2ccccc2cc1C(=O)NCc1ccc(Cl)cc1Cl | / | 5.8µM | / | 16µM | . | .
COc1ccc(S(=O)(=O)N2CCCCC2)cc1NC(=O)c1ccccc1 | / | . | / | . | . | .
Cc1ccccc1COc1ccccc1C(=O)O | / | / | / | / | / | .
CCCN(CCC)c1nc(-c2ccncc2)nc2ccccc12 | / | / | / | / | / | .
Cc1cccc(NC(=O)CSc2nc3ccc(NC(=O)c4ccco4)cc3s2)c1 | / | 2.6µM | / | 10µM | / | .
CCOc1cc(NC(=S)NCC2CCCO2)c(OCC)cc1NC(=O)c1cccc(C)c1 (configuration not stated) | 4.47µM | ? | 11.2µM | ? | ? | .
COc1ccc(OC)c(NC(=O)c2ccc(-c3csc(C)n3)cc2)c1 | .[1.91 µM] | ? | . | ? | . | .
FC(F)(F)c1cccc(NC(=S)NC2CCCC2)c1 | 5µM | ? | 8.9µM | ? | . | .
O=C(Nc1cccc(-c2cccc(Cl)c2)c1)C1CCN(Cc2ccon2)CC1 | ? | 29µM | ? | 13µM | -61 | .
COc1ccc(NC(=S)NC(=O)/C=C/c2ccco2)cc1 | . | ? | . | ? | . | .
COc1cc2c(C#CCCCO)c(-c3ccsc3)oc(=O)c2cc1OC | / | 9.2µM | / | 23.1µM | . | .
CCOCCCNC(=O)c1c[nH]c2ccc(C)cc2c1=O | . | . | . | . | . | .
COc1cc2c(cc1OC)-c1cc3nc4ccccc4nc3n1C(C)(C)C2 | ? | 8.4µM | ? | 12µM | / | /
O=C(N/N=C/c1c[nH]c2ccccc12)c1cc(-c2ccc(-c3ccccc3)cc2)n[nH]1 | 5.62µM | ? | ? | ? | . | .
CC(Oc1ccc(Cl)cc1Cl)c1nc(-c2ccc(NC(=O)c3cccnc3)cc2)no1 (configuration not stated) | ? | 5.8µM | ? | 5.8µM | . | .
COc1ccc(/C=C/C(=O)c2cc(Cl)cc(Cl)c2O)c(OC)c1 | . | ? | . | . | . | .
Cc1ccc(NC(=S)NCCN2CCOCC2)cc1C | 11µM | . | . | . | . | .
O=c1c2ccccc2c(-c2cccs2)nn1CC(O)COCc1ccccc1F (configuration not stated) | / | / | / | / | / | .
